Compounds without any hit were thinned out: in the full panel of roughly 83,000, 20% have a hit.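 Results are percent growth after 48 hours of single-concentration exposure. 100 means growth as in untreated cells, lower positive values show inhibition; negative values down to -100 show cell death.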 Calls of active or inactive are those of the source. The calls were made as follows: active = growth percent below 10; inactive = the rest.
Assays:
Assay in all cases: NCI-60 one-dose screen, 48 h (100 = growth as untreated, 0 = no growth, -100 = all killed)
[1] = test system: RPMI-8226 leukemia; settings: 10 µM
[2] = test system: OVCAR-8 ovarian; settings: 10 µM
[3] = test system: OVCAR-5 ovarian; settings: 10 µM
[4] = test system: OVCAR-4 ovarian; settings: 10 µM
[5] = test system: SK-OV-3 ovarian; settings: 10 µM
[6] = test system: IGROV1 ovarian; settings: 10 µM
[7] = test system: OVCAR-3 ovarian; settings: 10 µM
[8] = test system: HS 578T breast; settings: 10 µM
[9] = test system: NCI/ADR-RES ovarian; settings: 10 µM
[10] = test system: T-47D breast; settings: 10 µM
[11] = test system: BT-549 breast; settings: 10 µM
[12] = test system: MDA-MB-435 melanoma; settings: 10 µM
[13] = test system: SW-620 colon; settings: 10 µM
[14] = test system: MCF7 breast; settings: 10 µM unless noted
[15] = test system: HCT-116 colon; settings: 10 µM
[16] = test system: HCC-2998 colon; settings: 10 µM
[17] = test system: KM12 colon; settings: 10 µM
[18] = test system: SR leukemia; settings: 10 µM

Measured: growth

CCOC(=O)CCCS(C)(=O)=O
inactive: [1] 124% | [2] 108% | [3] 97.4% | [4] 103% | [5] 103% | [6] 120% | [7] 127% | [8] 101% | [9] 103% | [10] 102% | [11] 100% | [12] 119% | [13] 105% | [14] 92.6% | [15] 110% | [16] 91%

CCOC(=O)/C(=C/c1ccc(OC)cc1)N(CC)CC
inactive: [1] 102% | [2] 99.9% | [3] 113% | [4] 116% | [5] 116% | [6] 106% | [7] 106% | [8] 93.7% | [9] 107% | [10] 92.6% | [11] 108% | [12] 110% | [13] 103% | [14] 103% | [15] 101% | [16] 111% | [17] 104%

CCCC[P+](c1ccccc1)(c1ccccc1)c1ccccc1
inactive: [18] 41.2% | [2] 43.4% | [3] 62.6% | [5] 87.2% | [6] 49.1% | [7] 43.5% | [8] 80.2% | [9] 106% | [10] 26.5% | [11] 17.8% | [13] 64.5% | [14] 24.1% | [15] 39.2% | [16] 32.2% | [17] 23.2%

C#Cc1cccc(NC(=O)c2ccc(Cl)cc2Cl)c1
inactive: [1] 78.1% | [2] 105% | [3] 110% | [4] 95.5% | [5] 95.5% | [6] 115% | [7] 109% | [8] 108% | [9] 104% | [10] 95.2% | [11] 111% | [12] 103% | [13] 91.9% | [14] 90.3% | [15] 93.2% | [16] 113% | [17] 115%

CC(C)=NNc1ccc([N+](=O)[O-])cc1[N+](=O)[O-]
inactive: [1] 68.2% | [2] 100% | [3] 105% | [4] 96.5% | [5] 92.9% | [6] 124% | [7] 104% | [8] 90.5% | [9] 93.4% | [10] 64.9% | [11] 90.9% | [12] 84.2% | [13] 85.7% | [14] 93.7% | [15] 82.5% | [16] 87% | [17] 86.4%

CN1C(=O)CN2CCc3ccccc3C2c2cc(Cl)ccc21 (stereo not drawn)
inactive: [1] 88.3% | [2] 101% | [3] 83.9% | [4] 104% | [5] 90.7% | [7] 103% | [9] 96.7% | [10] 104% | [11] 99.7% | [12] 105% | [14] 84.5% | [15] 82.5% | [16] 98.1% | [17] 106%
active: [6] -12.2% | [8] -5.49% | [13] -33.6%

CCS(=O)(=O)CCCl
inactive: [1] 101% | [2] 104% | [3] 105% | [4] 101% | [5] 104% | [6] 107% | [7] 116% | [8] 96.4% | [9] 105% | [11] 95.9% | [12] 104% | [13] 102% | [14] 76.8% | [15] 98.7% | [16] 125% | [17] 99.1%

CN(C)C(=O)Oc1cccc([N+](C)(C)C)c1
inactive: [1] 117% | [2] 103% | [3] 104% | [4] 83.9% | [5] 107% | [6] 115% | [7] 115% | [8] 107% | [10] 99.8% | [11] 112% | [12] 105% | [13] 108% | [14] 87% | [15] 109% | [16] 106% | [17] 102%

COc1ccccc1C1OC2=Nc3cc(C)c(C)cc3NC2C1=O (stereo not drawn)
inactive: [1] 93.5% | [2] 69% | [3] 62.1% | [5] 79.6% | [6] 88.7% | [7] 22.4% | [8] 39.9% | [9] 61.2% | [11] 88.6% | [12] 82.5% | [13] 73.9% | [14] 56.8% | [15] 39.2% | [16] 105% | [17] 93%
active: [4] -14.2%

COC(=O)c1cc(-c2ccc(Cl)c(Cl)c2)[nH]c(=O)c1C#N
inactive: [1] 112% | [2] 101% | [3] 99.2% | [4] 103% | [5] 103% | [6] 110% | [7] 116% | [8] 74.9% | [11] 104% | [12] 104% | [13] 99.1% | [14] 89.1% | [15] 97.2% | [16] 117% | [17] 109%

CC1(O)OC(COc2ccc(Cl)cc2)COC1O (stereo not drawn)
inactive: [1] 109% | [2] 100% | [3] 111% | [4] 99.1% | [5] 116% | [6] 113% | [7] 116% | [8] 95.5% | [9] 103% | [11] 112% | [12] 106% | [13] 101% | [14] 90.4% | [15] 103% | [16] 109% | [17] 108%

COc1ccc(/C(C#N)=C2C=C/C(=N/O)c3ccccc3\2)cc1
inactive: [1] 32.1% | [2] 18.9% | [3] 27.3% | [4] 35.8% | [6] 22.3% | [8] 35.1% | [9] 15.9% | [10] 64.8% | [11] 31% | [13] 20.1% | [14] 13.1%
active: [5] -6.21% | [7] 1.6% | [12] -57% | [16] -11.4% | [17] 3.23%

Nc1nc2c(c(-c3nc(N)nc4c3CCc3ccccc3-4)n1)CCc1ccccc1-2
inactive: [1] 105% | [2] 56.8% | [3] 113% | [4] 101% | [5] 87.2% | [6] 109% | [7] 115% | [8] 80.3% | [9] 101% | [11] 109% | [12] 109% | [13] 101% | [14] 95.4% | [16] 114% | [17] 105%

CC(C)NC(=O)OCc1c(COC(=O)NC(C)C)c(-c2ccc(Cl)c(Cl)c2)n2c1SCC2
inactive: [1] 36% | [2] 44.7% | [4] 38.2% | [5] 21.9% | [7] 47.2% | [8] 36.3% | [9] 38.2% | [11] 21.7% | [12] 67.2% | [13] 44.8% | [14] 32.2% | [15] 29.9% | [17] 77.6%
active: [3] -15.6% | [6] 3.1%

Cc1cc2nc(CC(=O)c3ccccc3)c(=O)[nH]c2cc1C
inactive: [1] 103% | [2] 94.7% | [3] 116% | [4] 102% | [5] 102% | [6] 91.9% | [7] 109% | [8] 73.8% | [9] 94.6% | [11] 89.6% | [12] 106% | [13] 94.3% | [14] 78.1% | [15] 80.3% | [16] 110% | [17] 100%

CC1(C)S(=O)(=O)OCCOS1(=O)=O
inactive: [1] 104% | [2] 99.2% | [3] 110% | [4] 102% | [5] 111% | [6] 108% | [7] 110% | [8] 106% | [9] 103% | [11] 100% | [12] 103% | [13] 101% | [14] 97.1% | [15] 94.6% | [16] 113% | [17] 106%

Cc1ccc(/C=C2\SC(=S)N(c3ccc(F)cc3)C2=O)o1
inactive: [1] 86.4% | [3] 102% | [4] 13.6% | [5] 92.2% | [6] 90.7% | [7] 79.1% | [8] 52.2% | [9] 73% | [11] 112% | [12] 77.4% | [13] 93.3% | [14] 71.1% | [15] 64.5% | [16] 118% | [17] 78.2%
active: [2] 0%

CNC(=S)NC(C)(C)C
inactive: [1] 93.2% | [2] 99.8% | [3] 121% | [4] 113% | [5] 105% | [6] 105% | [7] 124% | [8] 104% | [9] 105% | [11] 89.5% | [12] 106% | [13] 103% | [14] 97.4% | [15] 102% | [16] 115% | [17] 106%

O=C1OC(=O)C2C1C1(Cl)C(Cl)=C(Cl)C2(Cl)C2C(=O)OC(=O)C21 (stereo not drawn)
inactive: [1] 96.4% | [2] 100% | [3] 106% | [4] 101% | [5] 102% | [6] 109% | [7] 112% | [9] 108% | [10] 95.4% | [11] 103% | [12] 101% | [13] 113% | [14] 95.8% | [15] 102%

NCC(=O)CCC(=O)O
inactive: [1] 118% | [2] 104% | [3] 120% | [4] 98% | [5] 99.8% | [6] 112% | [7] 111% | [8] 108% | [9] 107% | [10] 100% | [11] 110% | [12] 108% | [13] 108% | [15] 114% | [16] 97.4% | [17] 108%

Reference: PubChem BioAssay (NCI)
